This is an account of results in PubChem BioAssay AID430 (Sanford-Burnham Center for Chemical Genomics, 2006).

The campaign covered roughly 63,000 compounds. About 1,100 (1.7%) were called active. For the sample, actives were picked, then their nearest neighbours and some compounds at random. Measured potencies and affinities stand elsewhere. Unmarked numbers belong to inactive results. No stated cut-off is given here; in the data, active means cytotoxicity above about 50%; inactive means the rest.

A short description of this assay: HPDE-C7 pancreatic duct cell viability loss – fluorescence, HTS (AID 430).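 Further: cells exposed to compound for 48 hours before viability readout; 0% = vehicle and 100% = reference cytotoxic drug.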 The note with it: HPDE-C7 pancreatic duct cells viability, at 10 µM, active compounds read high.
Regarding `CC(C)c1nnc(NC(=O)CSc2nc3ccccc3s2)s1`, the cytotoxicity was -8.4%.
Take `CCCCOC(=O)CSc1nc(N)c(C#N)c(-c2ccc(OC)cc2)c1C#N`: the cytotoxicity is -16%.
In the case of `O=C1CC(c2cccs2)c2cc3c(cc2N1)OCCO3` (stereo not drawn), the cytotoxicity is 5.6%.
For `Cc1cc(C)c2c(CN3CCN(Cc4ccc5c(c4)OCO5)CC3)cc(=O)oc2c1C`, the cytotoxicity is 44.1%.
Regarding `Cc1nnc(SCCn2c(N3CCN(C)CC3)nc3c2c(=O)[nH]c(=O)n3C)s1`, the cytotoxicity was -9.1%.
The figure for `Cc1ccc(S(=O)(=O)C2(S(=O)(=O)c3ccc(C)cc3)CCCC2)cc1` is 54.6% (active).
In the case of `COc1ccccc1N1CCN(CC(=O)Nc2cc(C)nn2-c2nc(C)cc(C)n2)CC1`, the cytotoxicity is 52.4% (active).
Take `N#C/C(C(=O)c1ccccc1)=C1/CCCN1`: the cytotoxicity was 10.8%.
With `Cc1cccc(OCCCC(=O)Nc2ccc3c(c2)OCO3)c1`, the cytotoxicity was 34%.
As to `CCOC(=O)C1C(c2cccc(Cl)c2Cl)NC(=O)NC1(O)C(F)(F)F` (stereo not drawn), the cytotoxicity is -1.7%.
The figure for `N#Cc1c(NC(=O)c2cc(C3CC3)on2)sc2c1CCC2` is 65.1% (active).
For `Cc1cc(N2CCN(C(=O)c3ccco3)CC2)n2nc(C)c(-c3ccccc3)c2n1`, the cytotoxicity was 7.9%.
`CCCN(CCO)Cc1cccc(Cl)c1`: the cytotoxicity is 6.6%.
For the compound `CSc1ccccc1NC(=O)c1cnc2scc(C)n2c1=O`, the cytotoxicity is -4.8%.
Consider `O=C(c1cccn2c(=O)c3ccc(Cl)cc3nc12)N1CCN(Cc2ccc3c(c2)OCO3)CC1`, for which the cytotoxicity was -0.1%.
The figure for `CSc1nc(=NC(C)=O)ss1` is -2%; for `Cc1ccnc(NC(=O)C2CCN(S(=O)(=O)c3cccc4nsnc34)CC2)c1` it is -8.3%.
In the case of `COc1ccc(C(=O)CSc2nnc(-c3cc4ccccc4cc3O)n2Cc2ccco2)cc1`, the cytotoxicity is 55.6% (active).
As to `CCC1CCCCN1c1nc(-c2cccc(OC)c2O)nc2ccccc12` (stereo not drawn), the cytotoxicity is -2.8%.
In the case of `COc1ccc(N2CC(C(=O)NCCCN3CCOCC3)CC2=O)cc1` (stereo not drawn), the cytotoxicity is 3.4%.
As to `c1cncc(-c2nc(NCc3ccco3)c3ccccc3n2)c1`, the cytotoxicity was 5.3%.
As for `CCc1nnc(NC(=O)CSc2nnc(-c3ccccc3O)n2-c2ccc(C)cc2)s1`, the cytotoxicity was -7.9%.
With `FC(F)(F)c1ccc2c(c1)nc1n2CCCC1`, the cytotoxicity is -20.5%.
With `O=C(CNC1CCCCCC1)Nc1ccc(S(=O)(=O)NC2CC2)cc1`, the cytotoxicity was -6.7%.
Regarding `COc1ccc2c(c1)c1ncnc(N3CCN(Cc4ccc5c(c4)OCO5)CC3)c1n2C`, the cytotoxicity is 54.9% (active).
As for `COc1ccc(-c2nc3ccccc3c(=O)n2CCCn2ccnc2)cc1`, the cytotoxicity is -0.2%.
Turning to `CCN1CCN(CCNC(=O)c2ccc(CS(=O)(=O)c3ccccc3C)o2)CC1`, the cytotoxicity was -0.5%.
`Cc1nc(C)c(-c2csc(NCc3ccco3)n2)s1`: the cytotoxicity was -21.6%.
With `COC(=O)Cc1cc(=O)n(-c2nc3ccccc3s2)[nH]1`, the cytotoxicity is 74.2% (active).
Take `COCCCNC(=O)CCCn1c(=O)[nH]c2ccccc2c1=O`: the cytotoxicity is -15.8%.
The figure for `CCOC(=O)c1ccccc1NC(=O)c1c(O)c2ccccc2n(CC)c1=O` is -9.2%; for `O=S(=O)(c1ccccc1)C1(S(=O)(=O)c2ccccc2)CCCC1` it is -3.4%; for `O=c1c2ccccc2c(C=NCCO)c(O)n1-c1ccccc1` it is 1.2%.
Regarding `N=c1c2c(-c3ccccc3)c(-c3ccccc3)oc2ncn1CCN1CCOCC1`, the cytotoxicity was 29.3%.
`CCCC(=O)Nc1sc2c(c1C#N)CCCC2`: the cytotoxicity was 2.6%.
For `CCN1CCN(c2ncc(C(=O)Nc3cc(Cl)ccc3OC)c3ccccc23)CC1`, the cytotoxicity is 82.5% (active).
In the case of `CCC(=O)Nc1nonc1-c1nc2ccccc2n1CC(C)C` it was 25.7%; in that of `Cn1c(CSc2ccccc2)c(C#N)c2ccccc21`, -6.2%.
On to `Cc1cccc(NC(=O)NCCN2C(=O)C3C4C=CC(C4)C3C2=O)c1` (stereo not drawn), for which the cytotoxicity was 0.7%.
With `Cc1onc(-c2ccccc2Cl)c1C(=O)Oc1cc(N)n(S(=O)(=O)c2ccc(F)cc2)n1`, the cytotoxicity is 32.7%.
In the case of `CCOC(=O)CN(Cc1ccccc1)S(=O)(=O)c1ccc(NC(C)=O)cc1` it was -2.7%; in that of `CCn1c(=O)cc(SCC(=O)Nc2cccnc2)c2ccccc21`, -11.6%; in that of `O=C(O)C1CC(=O)N(Cc2ccccc2)C1` (stereo not drawn), -5.6%.
Turning to `O=C(CN1CCN(c2ccccn2)CC1)Nc1ccc(OCc2ccccc2)cc1`, the cytotoxicity was 3.7%.
The figure for `CCOC(=O)c1[nH]c(C)c(C(=O)NCc2ccccn2)c1C` is -28.2%; for `O=C(c1ccc(Cn2cc(Br)cn2)cc1)N1CCN(c2ccccc2)CC1` it is 53.1% (active); for `CC1=C(C)C(=O)NC(Nc2nc(C)c3cc(C)cc(C)c3n2)N1` (stereo not drawn) it is 86.5% (active).
In the case of `Cn1c(C(=O)Nc2ccc3c(c2)OCO3)cc2c(=O)n(C)c3ccccc3c21` it was 18%; in that of `Cc1nc2c(o1)CCc1ccccc1C2N1CCN(C)CC1` (stereo not drawn), -16.4%; in that of `Oc1ccc2cccnc2c1`, -7.4%.
Take `COc1ccc(C(c2nnnn2CCc2ccccc2)N2CCN(C3CCCC3)CC2)cc1` (stereo not drawn): the cytotoxicity was -6.9%.
In the case of `COc1ccc(C(CNC(=O)Cn2[nH]c(=O)c3ccccc3c2=O)N2CCCC2)cc1` (stereo not drawn) it was 1.8%.
For the compound `CSc1ccc(C2C(C#N)=C(N)Oc3c2ccc(=O)c2c(C)oc(C)c32)cc1` (stereo not drawn), the cytotoxicity was -8.9%.
As to `CCOC(=O)N1CCN(C(=O)c2cn(C)c(=O)c3c2c2ccccc2n3C)CC1`, the cytotoxicity is -11.5%.
For `CCN(CC)S(=O)(=O)c1cccc(-c2nnc(SCC#N)n2Cc2ccccc2)c1`, the cytotoxicity was 3.5%.
Consider `C=CS(=O)(=O)c1ccc(Oc2ccc(S(=O)(=O)C=C)cc2)cc1`, for which the cytotoxicity was 93.9% (active).
In the case of `CCOC(=O)c1ccc2ncc(C(=O)OCC)c(NCCCN3CCOCC3)c2c1` it was 3%.
On to `COC(=O)c1ccc(NC(=O)C2CCCN2S(=O)(=O)c2ccc(F)cc2)cc1` (stereo not drawn), for which the cytotoxicity is 2.5%.
